Results: the supplement of paper PMC12819154, “High-throughput peptide-centric local stability assay extends protein–ligand identification to membrane proteins, tissues and bacteria” (Nature Structural & Molecular Biology, 2025)

UniProt Q00532, sequence (Q00532 whole entry): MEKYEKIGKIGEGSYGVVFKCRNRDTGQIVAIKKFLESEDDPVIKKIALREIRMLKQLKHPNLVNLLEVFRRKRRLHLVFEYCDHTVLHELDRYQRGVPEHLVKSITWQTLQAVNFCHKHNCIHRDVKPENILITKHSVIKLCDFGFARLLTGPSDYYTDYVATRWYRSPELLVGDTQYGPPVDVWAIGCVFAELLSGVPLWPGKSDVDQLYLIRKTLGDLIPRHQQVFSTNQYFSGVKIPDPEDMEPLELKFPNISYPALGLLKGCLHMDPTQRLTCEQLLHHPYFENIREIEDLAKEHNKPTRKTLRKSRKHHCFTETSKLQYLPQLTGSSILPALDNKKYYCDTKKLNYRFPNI
UniProt O75676, sequence (O75676 whole entry, looked up): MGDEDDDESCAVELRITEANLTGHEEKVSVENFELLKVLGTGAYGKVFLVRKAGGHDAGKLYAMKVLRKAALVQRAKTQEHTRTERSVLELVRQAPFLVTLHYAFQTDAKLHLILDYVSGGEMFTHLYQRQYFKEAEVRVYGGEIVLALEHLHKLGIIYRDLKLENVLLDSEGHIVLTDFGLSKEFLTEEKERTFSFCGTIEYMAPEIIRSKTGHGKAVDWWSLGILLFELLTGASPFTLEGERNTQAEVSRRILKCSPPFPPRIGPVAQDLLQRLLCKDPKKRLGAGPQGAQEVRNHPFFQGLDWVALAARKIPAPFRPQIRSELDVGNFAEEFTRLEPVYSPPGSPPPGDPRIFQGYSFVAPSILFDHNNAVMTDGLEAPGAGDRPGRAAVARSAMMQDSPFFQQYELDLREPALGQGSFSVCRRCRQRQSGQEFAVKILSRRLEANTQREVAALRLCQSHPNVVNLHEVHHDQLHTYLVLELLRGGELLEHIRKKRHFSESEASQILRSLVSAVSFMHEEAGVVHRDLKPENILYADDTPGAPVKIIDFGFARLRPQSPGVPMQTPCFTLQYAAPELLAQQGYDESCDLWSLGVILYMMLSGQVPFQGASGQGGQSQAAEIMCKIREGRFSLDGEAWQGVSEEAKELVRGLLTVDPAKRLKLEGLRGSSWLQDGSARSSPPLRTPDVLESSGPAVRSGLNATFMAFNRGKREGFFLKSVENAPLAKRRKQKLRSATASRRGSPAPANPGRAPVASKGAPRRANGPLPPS
UniProt P69892, sequence (P69892 whole entry): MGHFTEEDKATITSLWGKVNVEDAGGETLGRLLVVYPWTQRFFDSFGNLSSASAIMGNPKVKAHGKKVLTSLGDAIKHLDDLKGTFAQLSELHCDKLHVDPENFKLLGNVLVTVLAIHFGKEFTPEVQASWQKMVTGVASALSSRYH
UniProt P45983, sequence (P45983 whole entry): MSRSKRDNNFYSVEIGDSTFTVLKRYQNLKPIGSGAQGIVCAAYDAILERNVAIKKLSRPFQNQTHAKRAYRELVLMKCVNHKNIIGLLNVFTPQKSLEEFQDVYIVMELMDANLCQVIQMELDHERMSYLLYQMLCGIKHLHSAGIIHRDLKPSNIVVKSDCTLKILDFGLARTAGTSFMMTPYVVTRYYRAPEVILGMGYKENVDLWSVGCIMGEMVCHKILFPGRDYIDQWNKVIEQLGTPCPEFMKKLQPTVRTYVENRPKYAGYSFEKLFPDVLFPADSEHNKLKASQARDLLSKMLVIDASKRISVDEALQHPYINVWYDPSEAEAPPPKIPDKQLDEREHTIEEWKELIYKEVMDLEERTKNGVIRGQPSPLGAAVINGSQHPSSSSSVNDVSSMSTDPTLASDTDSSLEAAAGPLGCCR
UniProt O00567, sequence (O00567 whole entry): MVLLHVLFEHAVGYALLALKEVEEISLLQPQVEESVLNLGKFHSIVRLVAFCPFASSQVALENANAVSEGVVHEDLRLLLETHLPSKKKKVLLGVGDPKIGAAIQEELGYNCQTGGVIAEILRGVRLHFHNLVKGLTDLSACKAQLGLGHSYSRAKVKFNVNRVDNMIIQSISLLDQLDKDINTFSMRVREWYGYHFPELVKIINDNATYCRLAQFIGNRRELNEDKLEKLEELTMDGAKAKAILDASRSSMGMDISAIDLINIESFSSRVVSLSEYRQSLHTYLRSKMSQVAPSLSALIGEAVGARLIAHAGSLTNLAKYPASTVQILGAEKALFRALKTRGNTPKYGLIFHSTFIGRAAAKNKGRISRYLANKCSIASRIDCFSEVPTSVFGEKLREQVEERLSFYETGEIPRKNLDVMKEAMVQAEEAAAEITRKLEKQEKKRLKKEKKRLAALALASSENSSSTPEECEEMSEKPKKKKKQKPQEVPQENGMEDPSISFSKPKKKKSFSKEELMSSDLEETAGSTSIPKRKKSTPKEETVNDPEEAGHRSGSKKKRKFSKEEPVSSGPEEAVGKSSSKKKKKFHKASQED
UniProt P56192, sequence (P56192 whole entry): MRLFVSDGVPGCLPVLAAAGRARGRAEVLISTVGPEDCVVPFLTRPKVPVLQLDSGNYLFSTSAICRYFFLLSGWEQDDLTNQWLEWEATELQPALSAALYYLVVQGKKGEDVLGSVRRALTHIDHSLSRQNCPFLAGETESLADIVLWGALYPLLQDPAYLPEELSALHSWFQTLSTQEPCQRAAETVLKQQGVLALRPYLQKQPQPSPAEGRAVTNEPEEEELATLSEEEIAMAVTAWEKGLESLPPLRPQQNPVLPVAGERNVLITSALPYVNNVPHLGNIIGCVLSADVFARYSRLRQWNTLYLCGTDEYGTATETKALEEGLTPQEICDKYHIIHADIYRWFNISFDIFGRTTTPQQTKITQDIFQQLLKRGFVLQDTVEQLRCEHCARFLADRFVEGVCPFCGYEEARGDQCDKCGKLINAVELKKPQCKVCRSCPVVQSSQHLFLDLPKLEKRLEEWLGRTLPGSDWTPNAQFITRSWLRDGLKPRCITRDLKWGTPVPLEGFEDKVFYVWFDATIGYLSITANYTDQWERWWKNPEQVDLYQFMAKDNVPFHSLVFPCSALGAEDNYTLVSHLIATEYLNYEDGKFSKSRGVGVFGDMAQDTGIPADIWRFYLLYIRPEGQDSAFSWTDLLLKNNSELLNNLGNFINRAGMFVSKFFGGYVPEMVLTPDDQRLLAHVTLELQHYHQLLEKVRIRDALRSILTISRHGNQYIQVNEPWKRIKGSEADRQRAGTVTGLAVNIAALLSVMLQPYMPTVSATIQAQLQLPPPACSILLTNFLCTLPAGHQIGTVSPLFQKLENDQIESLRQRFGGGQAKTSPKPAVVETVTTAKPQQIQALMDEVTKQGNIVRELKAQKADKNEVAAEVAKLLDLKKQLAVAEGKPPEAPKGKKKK
UniProt Q9UL54, sequence (Q9UL54 whole entry): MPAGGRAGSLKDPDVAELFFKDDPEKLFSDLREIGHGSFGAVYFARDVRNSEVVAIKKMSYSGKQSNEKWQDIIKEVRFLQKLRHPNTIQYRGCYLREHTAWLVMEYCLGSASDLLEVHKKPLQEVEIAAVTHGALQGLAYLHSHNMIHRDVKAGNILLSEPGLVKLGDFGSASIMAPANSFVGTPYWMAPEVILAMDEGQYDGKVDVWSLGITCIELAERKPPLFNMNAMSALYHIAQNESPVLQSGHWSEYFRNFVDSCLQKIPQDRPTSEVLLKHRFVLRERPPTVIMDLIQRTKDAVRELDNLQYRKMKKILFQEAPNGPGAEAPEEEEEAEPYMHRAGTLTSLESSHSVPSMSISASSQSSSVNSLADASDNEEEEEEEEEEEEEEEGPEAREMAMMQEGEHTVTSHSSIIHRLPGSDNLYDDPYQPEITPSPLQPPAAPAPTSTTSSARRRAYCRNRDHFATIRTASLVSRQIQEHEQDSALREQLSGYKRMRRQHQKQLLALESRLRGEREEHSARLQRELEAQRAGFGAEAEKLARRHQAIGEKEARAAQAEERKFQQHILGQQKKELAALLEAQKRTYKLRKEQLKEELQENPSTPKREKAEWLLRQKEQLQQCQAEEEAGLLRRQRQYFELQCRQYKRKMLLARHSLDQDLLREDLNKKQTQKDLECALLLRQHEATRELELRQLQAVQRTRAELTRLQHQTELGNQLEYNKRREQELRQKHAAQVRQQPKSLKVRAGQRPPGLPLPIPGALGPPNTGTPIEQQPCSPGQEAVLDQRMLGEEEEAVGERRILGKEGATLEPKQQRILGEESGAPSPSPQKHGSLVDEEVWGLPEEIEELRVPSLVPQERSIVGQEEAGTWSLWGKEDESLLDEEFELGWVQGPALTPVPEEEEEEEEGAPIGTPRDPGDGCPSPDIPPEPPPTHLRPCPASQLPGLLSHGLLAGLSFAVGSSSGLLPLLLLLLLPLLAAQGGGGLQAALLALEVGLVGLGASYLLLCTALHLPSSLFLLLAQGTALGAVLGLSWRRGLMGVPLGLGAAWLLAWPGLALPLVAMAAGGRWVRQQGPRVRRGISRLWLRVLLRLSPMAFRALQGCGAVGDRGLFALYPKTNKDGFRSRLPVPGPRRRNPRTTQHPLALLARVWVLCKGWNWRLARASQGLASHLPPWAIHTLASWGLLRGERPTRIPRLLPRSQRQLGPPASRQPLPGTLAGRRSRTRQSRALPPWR
UniProt P84022, sequence (P84022 whole entry, looked up): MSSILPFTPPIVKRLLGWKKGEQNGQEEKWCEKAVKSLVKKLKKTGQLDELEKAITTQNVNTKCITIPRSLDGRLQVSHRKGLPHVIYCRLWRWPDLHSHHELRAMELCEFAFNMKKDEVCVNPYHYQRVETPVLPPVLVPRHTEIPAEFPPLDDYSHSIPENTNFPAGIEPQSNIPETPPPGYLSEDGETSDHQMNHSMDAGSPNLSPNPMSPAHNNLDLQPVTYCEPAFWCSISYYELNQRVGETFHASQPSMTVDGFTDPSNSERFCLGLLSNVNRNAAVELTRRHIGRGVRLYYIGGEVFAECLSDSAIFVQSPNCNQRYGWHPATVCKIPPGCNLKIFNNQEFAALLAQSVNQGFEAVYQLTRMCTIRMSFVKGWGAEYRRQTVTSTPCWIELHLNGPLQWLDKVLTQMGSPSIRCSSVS

Each target was assayed with CN[C@@H]1C[C@H]2O[C@@](C)([C@@H]1OC)n1c3ccccc3c3c4c(c5c6ccccc6n2c5c31)C(=O)NC4 [staurosporine] (assay: log2 fold change of tryptic peptide abundance, ligand vs vehicle (limited proteolysis) (log2 ratio); higher = more trypsin-susceptible (destabilized)). Conditions: ligand concentration: 20 uM; sample: K562 cleared lysate; digestion: 4 min, 22 C (HT-PELSA RT4min, Orbitrap Astral).
In the case of “CAMKK1 (peptide sequence: DIKPSNLLLGDDGHVK, peptide start residue: 275) (UniProt Q8N5S9)”, the log2 fold change is reported as -3.71.
“RPS6KA4 (peptide sequence: VLGTGAYGK, peptide start residue: 54) (UniProt O75676)” was tested, and the log2 fold change was -0.533.
“PRKAR2A (peptide sequence: GQYFGELALVTNKPR, peptide start residue: 333) (UniProt P13861)” gave a log2 fold change of 0.659.
For “POLR3A (peptide sequence: ISHICFGMK, peptide start residue: 15) (UniProt O14802)”, the log2 fold change was 0.539.
Work on “CDK9 (peptide sequence: EGFPITALR, peptide start residue: 57) (UniProt P50750)” yielded a log2 fold change of -1.73.
With “EIF3B (peptide sequence: PRPPTLLSQEQIK, peptide start residue: 706) (UniProt P55884)” the log2 fold change was 0.691.
For “UniProt O14920 (peptide sequence: AAMMNLLR, peptide start residue: 453)”, the log2 fold change was 0.5.
In the case of “NSUN2 (peptide sequence: LAQEGIYTLYPFINSR, peptide start residue: 603) (UniProt Q08J23)”, the log2 fold change is reported as -0.339.
Work on “UniProt P27448 (peptide sequence: NSIASCADEQPHIGNYR, peptide start residue: 41)” yielded a log2 fold change of -2.82.
Work on “NEK9 (peptide sequence: TLNIFLTK, peptide start residue: 179) (UniProt Q8TD19)” yielded a log2 fold change of -0.436.
“UniProt Q9Y6E0 (peptide sequence: AANVLLSEHGEVK, peptide start residue: 159)” gave a log2 fold change of -1.21.
For “MARS (peptide sequence: SCPVVQSSQHLFLDLPK, peptide start residue: 440) (UniProt P56192)”, the log2 fold change was 0.233.
Target “WEE1 (peptide sequence: FLANEVLQENYTHLPK, peptide start residue: 482) (UniProt P30291)” has a log2 fold change of -1.01.
With “UniProt P62269 (peptide sequence: KADIDLTKR, peptide start residue: 47)” the log2 fold change was 0.394.
Work on “UniProt P61962 (peptide sequence: LMWIPDTK, peptide start residue: 74)” yielded a log2 fold change of 0.374.
Work on “UniProt Q16513 (peptide sequence: HPFLVNLFACFQTK, peptide start residue: 717)” yielded a log2 fold change of -2.07.
Target “IARS (peptide sequence: AVPSWFVR, peptide start residue: 411) (UniProt P41252)” has a log2 fold change of 0.326.
For “UniProt Q16512 (peptide sequence: IADFGLCK, peptide start residue: 756)”, the log2 fold change was -2.52.
For “OSBP (peptide sequence: TRIPYKPNYSLNLWSIMK, peptide start residue: 407) (UniProt P22059)”, the log2 fold change was 0.573.
In the case of “HBG2 (peptide sequence: MVTGVASALSSR, peptide start residue: 134) (UniProt P69892)”, the log2 fold change is reported as 0.206.
“THRAP3 (peptide sequence: SYSPAHNR, peptide start residue: 53) (UniProt Q9Y2W1)” showed a log2 fold change of 2.27.
Target “RPS17 (peptide sequence: NKIAGYVTHLMK, peptide start residue: 48) (UniProt P08708)” has a log2 fold change of 0.59.
Work on “UniProt O00567 (peptide sequence: LIAHAGSLTNLAK, peptide start residue: 308)” yielded a log2 fold change of 0.316.
With “UniProt Q02040 (peptide sequence: STMDFIR, peptide start residue: 72)” the log2 fold change was 0.414.
“UniProt Q14004 (peptide sequence: EGFPITAIR, peptide start residue: 765)” gave a log2 fold change of -1.01.
Target “RPL4 (peptide sequence: MFAPTKTWR, peptide start residue: 101) (UniProt P36578)” has a log2 fold change of 0.751.
Work on “UniProt P84022 (peptide sequence: TGQLDELEK, peptide start residue: 45)” yielded a log2 fold change of 0.887.
In the case of “UniProt P25098 (peptide sequence: DLKPANILLDEHGHVR, peptide start residue: 317)”, the log2 fold change is reported as -0.579.
Work on “VIM (peptide sequence: MFGGPGTASRPSSSR, peptide start residue: 14) (UniProt P08670)” yielded a log2 fold change of 0.344.
“MAST4 (peptide sequence: LTDFGLSK, peptide start residue: 209) (UniProt O15021)” showed a log2 fold change of -0.745.
In the case of “UniProt P45983 (peptide sequence: MLVIDASK, peptide start residue: 301)”, the log2 fold change is reported as -1.77.
“DHX16 (peptide sequence: QQTEKPESEDEWER, peptide start residue: 153) (UniProt O60231)” gave a log2 fold change of 2.31.
“CDK5 (peptide sequence: DLKPQNLLINR, peptide start residue: 126) (UniProt Q00535)” gave a log2 fold change of -3.41.
“HERC1 (peptide sequence: VMTCVWCNKK, peptide start residue: 3431) (UniProt Q15751)” gave a log2 fold change of 0.958.
Target “TAOK2 (peptide sequence: ERPPTVIMDLIQR, peptide start residue: 284) (UniProt Q9UL54)” has a log2 fold change of -2.3.
In the case of “SRRM2 (peptide sequence: SLSYSPVER, peptide start residue: 2690) (UniProt Q9UQ35)”, the log2 fold change is reported as 0.244.
“CDKL1 (peptide sequence: LCDFGFAR, peptide start residue: 693) (UniProt Q00532)” showed a log2 fold change of -0.936.
Target “UniProt Q8N4C8 (peptide sequence: GNALKEDCIAYICR, peptide start residue: 122)” has a log2 fold change of -0.573.
